The values that follow come from the supplement of paper PMC9694430.

Test in all cases: thermal shift delta Tm vs DMSO control; higher = stronger stabilization (binding)
What all share (settings): 12.5 µM; protein concentration 2 µM

For test [1], the system named is LOC_OS02G45750-cb003. The method, boiled down: (§1)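 Purified, E. coli-expressed rice kinase domain constructs were tested by differential scanning fluorimetry in 96-well plates: 19.5 μl of 2 μM kinase in 100 mM potassium phosphate pH 7.5, 150 mM NaCl, 10% glycerol, 5 × SYPRO Orange, plus compound in DMSO. Fluorescence was read from 25°C to 95°C at 0.05°C/s. Melting temperatures came from Boltzmann fits, and the shift is the triplicate mean relative to protein with DMSO alone.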

Test [2] deals with LOC_OS02G54510-cb004. The method, boiled down:
as §1

Test [3] relates to LOC_OS03G04050-cb001. The method, boiled down: as §1
Test [4] relates to LOC_OS03G12390-cb001. The method, boiled down:
as §1

Test [5] deals with LOC_OS03G27990-cb004. A digest of the protocol: as §1
Test [6] deals with LOC_OS03G50450-cb001. A digest of the protocol:
as §1

The subject of test [7] is LOC_OS03G50810-cb003. A digest of the protocol:
as §1

In test [8] the test system is LOC_OS04G35114-cb001. A digest of the protocol: as §1
Test [9] has as its system T1, LOC_OS04G38480-cb003.
T1 sequence (whole entry): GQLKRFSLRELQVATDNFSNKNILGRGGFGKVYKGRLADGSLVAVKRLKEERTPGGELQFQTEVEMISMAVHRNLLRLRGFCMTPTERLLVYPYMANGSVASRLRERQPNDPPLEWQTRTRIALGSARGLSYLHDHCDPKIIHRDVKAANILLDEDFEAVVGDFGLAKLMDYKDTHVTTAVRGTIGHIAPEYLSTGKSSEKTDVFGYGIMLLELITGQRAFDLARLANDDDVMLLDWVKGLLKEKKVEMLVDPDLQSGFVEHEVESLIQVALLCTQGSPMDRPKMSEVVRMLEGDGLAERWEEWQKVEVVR
A digest of the protocol:
as §1

Test [10] has as its system T2, LOC_OS04G41100-cb001.
T2 sequence (whole entry): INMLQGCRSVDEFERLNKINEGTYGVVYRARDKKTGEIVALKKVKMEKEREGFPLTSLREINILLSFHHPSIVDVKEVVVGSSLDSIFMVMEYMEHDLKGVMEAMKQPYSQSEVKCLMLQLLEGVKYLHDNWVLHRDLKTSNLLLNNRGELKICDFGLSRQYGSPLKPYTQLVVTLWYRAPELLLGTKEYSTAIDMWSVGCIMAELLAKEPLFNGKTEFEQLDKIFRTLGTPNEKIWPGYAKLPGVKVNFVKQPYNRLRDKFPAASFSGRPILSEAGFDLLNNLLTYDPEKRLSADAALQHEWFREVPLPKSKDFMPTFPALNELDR
The method, boiled down:
as §1

Test [11] relates to LOC_OS04G57630-cb004. The method, boiled down:
as §1

In test [12] the test system is LOC_OS05G07850-cb002. A digest of the protocol: as §1
Test [13] has as its system LOC_OS05G16824-cb004. The method, boiled down:
as §1

Test [14] deals with LOC_OS05G28520-cb001. A digest of the protocol: as §1
Test [15] deals with LOC_OS05G30820-cb001. A digest of the protocol: as §1
The subject of test [16] is LOC_OS05G43570-cb004. The method, boiled down: as §1
The subject of test [17] is LOC_OS06G16330-cb003. The method, boiled down: as §1
Test [18] deals with T3, LOC_OS06G22820-cb001.
T3 sequence (whole entry): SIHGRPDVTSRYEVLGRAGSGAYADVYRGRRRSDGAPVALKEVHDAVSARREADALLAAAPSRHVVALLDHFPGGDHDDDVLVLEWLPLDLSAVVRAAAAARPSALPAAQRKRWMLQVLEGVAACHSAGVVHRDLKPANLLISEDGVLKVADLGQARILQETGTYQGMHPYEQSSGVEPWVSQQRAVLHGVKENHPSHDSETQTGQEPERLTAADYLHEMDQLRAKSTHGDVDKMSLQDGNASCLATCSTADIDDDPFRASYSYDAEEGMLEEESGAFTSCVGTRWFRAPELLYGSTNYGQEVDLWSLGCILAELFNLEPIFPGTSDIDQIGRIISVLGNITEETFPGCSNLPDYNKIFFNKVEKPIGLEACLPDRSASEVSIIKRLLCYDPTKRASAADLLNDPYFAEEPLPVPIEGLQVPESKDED
The method, boiled down:
as §1

Test [19] deals with LOC_OS07G06570-cb004. A digest of the protocol: as §1
In test [20] the test system is LOC_OS07G07230-cb001. A digest of the protocol: as §1

Counter-ions that a name gives are not always drawn.

LOC_OS06G16330-cb003, sequence (as listed by the source): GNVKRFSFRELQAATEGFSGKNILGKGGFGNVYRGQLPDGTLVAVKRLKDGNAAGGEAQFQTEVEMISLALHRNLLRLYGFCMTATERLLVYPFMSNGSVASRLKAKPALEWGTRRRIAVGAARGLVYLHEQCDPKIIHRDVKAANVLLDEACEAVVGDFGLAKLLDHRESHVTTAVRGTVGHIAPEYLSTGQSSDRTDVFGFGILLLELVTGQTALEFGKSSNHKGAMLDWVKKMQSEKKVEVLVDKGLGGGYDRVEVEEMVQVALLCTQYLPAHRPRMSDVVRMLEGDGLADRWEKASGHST

Regarding `COc1ccc(Oc2cc(NCCC(F)(F)F)c3ncc(-c4ccc(C(=O)NC5CC5)c(C)c4)n3n2)c(F)c1F`, the “thermal shift delta Tm” value in test [1] came to 0.77 °C; in test [2], 0.01 °C; in test [3], 0.48 °C; in test [4], 0.31 °C; in test [5], 0.55 °C; in test [6], 0.46 °C. The “thermal shift delta Tm” value in test [7] worked out at 1.7 °C; in test [8], 1.1 °C; in test [9] it was 1.64 °C; in [10] it was 0.4 °C; in [11] it was 0.38 °C; in test [12], 2.11 °C. Moreover, the “thermal shift delta Tm” value was -2.18 °C in test [13]; 1.04 °C in test [14]; 0.67 °C in test [15]; 0.63 °C in test [16]; 0.09 °C in test [17]; 0.73 °C in test [18]. In addition, the “thermal shift delta Tm” value is -0.39 °C in [19] and 1.65 °C in [20].

As to `CN(C)CCOc1ccc(-c2nc(-c3ccncc3)c(-c3ccc4c(c3)CC/C4=N\O)[nH]2)cc1`, the “thermal shift delta Tm” value in test [1] was 0.22 °C; in test [2] it was 0.08 °C; in test [3], 0.13 °C; in [4] it was -0.23 °C; in [5], 0.06 °C; in [6] it was 0.04 °C. Besides, the “thermal shift delta Tm” value in test [7] was 0.55 °C; in test [8], 0.33 °C; in test [9], 0.74 °C; in test [10], 0.3 °C; in test [11], 0.24 °C; in [12] it was 1.09 °C. The “thermal shift delta Tm” value in [13] was -2.35 °C; in [14], -0.03 °C; in test [15], 0.65 °C; in [16], 0.64 °C; in test [17] it was -0.3 °C; in [18], 0.47 °C. Besides, the “thermal shift delta Tm” value in test [19] came to 0.49 °C; in test [20], 0.18 °C.

For the compound `COc1cc2c3cc1Oc1c(OC)c(OC)cc4c1[C@@H](Cc1ccc(O)c(c1)Oc1ccc(cc1)C[C@@H]3N(C)CC2)N(C)CC4` [Berbamine (dihydrochloride)], the “thermal shift delta Tm” value in test [1] is 0 °C; in test [2], -0.14 °C; in test [3], 0.28 °C; in [4], -0.42 °C; in [5], -0.08 °C; in test [6], 0.16 °C. The “thermal shift delta Tm” value is -0.29 °C in test [7]; 0.22 °C in test [8]; 0.37 °C in test [9]; 0.23 °C in [10]; -0.01 °C in test [11]; -0.48 °C in [12]. The “thermal shift delta Tm” value in test [13] was -7.42 °C; in [14], -0.11 °C; in test [15] it was 0.47 °C; in [16], 0.27 °C; in test [17] it was -0.31 °C; in test [18], 0.13 °C. For the same compound, the “thermal shift delta Tm” value in [19] was 0.83 °C; in [20], 0.33 °C.

In the case of `c1nc2c(NC3CCCCC3)nc(Nc3ccc(N4CCOCC4)cc3)nc2[nH]1` [Reversine], the “thermal shift delta Tm” value is 8.28 °C in [1]; 4.92 °C in test [2]; 0.32 °C in test [3]; 9.58 °C in [4]; 5.33 °C in [5]; 9.57 °C in [6]. In addition, the “thermal shift delta Tm” value was 5.17 °C in test [7]; 6.36 °C in test [8]; 3.21 °C in test [9]; 0.65 °C in test [10]; 3.78 °C in test [11]; 12 °C in test [12]. The “thermal shift delta Tm” value in test [13] was 11.7 °C; in [14] it was 0.53 °C; in [15], 4.07 °C; in [16] it was 1.11 °C; in test [17] it was 8.57 °C; in test [18], 0.3 °C. The “thermal shift delta Tm” value in test [19] came to 1.48 °C; in test [20], 1.02 °C.

In the case of `O=S(=O)(c1cccc2c(I)cccc12)N1CCCNCC1`, the “thermal shift delta Tm” value is 0.53 °C in [1]; -0.05 °C in [2]; 0.42 °C in test [3]; 0.16 °C in test [4]; 0.1 °C in [5]; 0.19 °C in test [6]. Moreover, the “thermal shift delta Tm” value in [7] was 0.19 °C; in test [8], 0.11 °C; in test [9], 2.17 °C; in [10], 0.44 °C; in test [11], -0.05 °C; in test [12], 0.78 °C. Besides, the “thermal shift delta Tm” value came to 1.61 °C in [13]; 0.14 °C in [14]; 0.08 °C in test [15]; 0.32 °C in [16]; 0.09 °C in test [17]; 0.37 °C in [18]. Further, the “thermal shift delta Tm” value in [19] was 1.9 °C; in test [20], 0.16 °C.

For the compound `Cn1cnc2c(F)c(Nc3ccc(Br)cc3Cl)c(C(=O)NOCCO)cc21` [Selumetinib (AZD6244)], the “thermal shift delta Tm” value in [1] was 0.34 °C; in [2], 0.31 °C; in [3] it was 0.26 °C; in test [4], 0.11 °C; in test [5], -0.04 °C; in test [6], -0.25 °C. The “thermal shift delta Tm” value in test [7] is 0.02 °C; in [8], 0.24 °C; in test [9] it was 0.38 °C; in [10], 0.75 °C; in test [11] it was -0.08 °C; in test [12], -0.01 °C. The “thermal shift delta Tm” value is -2 °C in test [13]; 0.43 °C in [14]; 0.51 °C in test [15]; 0.42 °C in test [16]; 0.02 °C in [17]; 0.61 °C in [18]. In addition, the “thermal shift delta Tm” value in [19] is 0.8 °C; in test [20], 0.42 °C.
